Screens as filed in PubChem.
IL-1B inflam inh: inhibitors of inflammasome signaling (IL-1 beta secretion); THP-1 LPS/ATP IL-1B secretion, AlphaLISA, 16 h; active compounds read low; activity change, % at 57.5 µM; actives 4.7% (n = 360,000); in the data active = activity change below about -50%; inconclusive = mostly about -30% to -49%
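THP-1 cells pretreated 1 hr with compounds (up to 57.5 uM final), then stimulated with LPS (250 ng/mL final) plus ATP (1.25 mM final); secreted IL-1B measured by AlphaLISA after 16 hr, decreased signal indicating inhibition.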
HT1080NT lethal: kills 2HG-producing HT-1080-NT fibrosarcoma cells; HT-1080-NT fibrosarcoma viability, CellTiter-Glo ATP luminescence, 48 h; Potency, µM (top dose mostly 46.1 µM), most hits filed as cytotoxic; actives 1.6% (n = 360,000);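 note: NT is the 2HG producing partner of a matched IDH1 knockdown line; nearly all actives have a fitted effect of over 55% in size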
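HT-1080-NT fibrosarcoma cells (2HG-overproducing), 750 cells/well in RPMI with 5% FBS, dosed after 2 h and incubated 48 h at 37C. CellTiter-Glo luminescence normalized to DMSO and no-cell wells; concentration-response curves fitted and classed.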
TDP1 cell noCPT: qHTS for Inhibitors of human tyrosyl-DNA phosphodiesterase 1 (TDP1): qHTS in cells in absence of CPT | Potency, µM (highest dose often 46.2 µM), most hits filed as inhibitors | actives 15% (n = 420,000) | DT40 Tdp1-/- hTDP1 cells, no CPT, ATP luminescence, 48 h | AID 686978, 2013; note: nearly all actives have a fitted effect of over 55% in size
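Luminescent ATP content (CellTiter-Glo) served as the growth readout. Knockout chicken DT40 cells expressing human TDP1 were exposed to compounds without camptothecin for a minimum 48 hr at 37 °C.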
ELG1 repair inh: blocks ELG1-dependent DNA repair in HEK293T cells. HEK293T ELG1-luciferase reporter, luminescence, 16 h; DNA damage induced by 5-fluorouridine. Potency, µM (highest dose often 46.1 µM), actives largely listed as inhibitors. actives 2.3% (n = 330,000); note: nearly all actives have a fitted effect of over 55% in size
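Overnight (16 hr) co-exposure of 2,000 cells/well to 5-fluorouridine and compound at 37 °C preceded detection. Luciferase was quantified via ONE-Glo luminescence; loss of signal denotes inhibition.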
TDP1 cell CPT: DT40-hTDP1 cell growth loss with CPT; chicken DT40 Tdp1-/-;hTDP1 cells + 20 nM CPT, ATP luminescence, 48 h; Potency, µM (titrated, usually from 46.2 µM), usual class: inhibitors; actives 12% (n = 420,000); AID 686979; note: nearly all actives have a fitted effect of over 55% in size
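Chicken DT40 Tdp1-/- cells stably complemented with human TDP1 were seeded at 400 cells/well in medium containing 20 nM camptothecin, exposed to pin-transferred compounds, and grown at 37 °C for at least 48 hr. Viability was read as ATP luminescence.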
HT1080 IDH1KD tx: HT-1080 IDH1 knockdown cell toxicity (counter line); HT-1080 IDH1 knockdown viability, ATP luminescence, 48 h; Potency, µM (series often up to 46.1 µM), hits mostly cytotoxic; actives 2% (n = 360,000); AID 686971
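Viability of IDH1-knockdown HT-1080 fibrosarcoma cells was assessed by CellTiter-Glo after 48 h at 37 °C with titrated compound; concentration-effect curves were classified by fit quality and response size.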
Hits are given with their value; – = inactive; ? = inconclusive; · = not tested or not shown; [ ] = remark or other dose. This is a sample that favours compounds with a hit; in the whole collection about 19% have one here. Unless noted, calls come from the whole dose curve; as a rule, active = well fitted curve in the direction sought with a large enough effect; inconclusive = small, poorly fitted or top-dose-only effect, or another doubt; inactive = no such curve, though single readings can be large; an effect the other way counts as inactive or inconclusive.

SMILES | IL-1B inflam inh | HT1080NT lethal | TDP1 cell noCPT | ELG1 repair inh | TDP1 cell CPT | HT1080 IDH1KD tx
COc1ccc(/C=N/NC(=O)c2ccc(CN3c4cccc5cccc(c45)S3(=O)=O)cc2)cc1 | – | – | ? | ? | – | –
CCCCCOc1ccccc1CN1C(=O)C(=O)c2cc(C)ccc21 | · | · | 5.17µM | · | 13µM | ·
COc1ccc(C2CC23N=C(c2ccccc2)OC3=O)cc1 (stereo not given) | ? | – | ? | – | 18µM | –
O=C(Nc1nc2ccccc2[nH]1)C1CCCC1 | ? | – | – | ? | – | –
Cc1cc(SCc2cc(=O)[nH]c3ccccc23)nc2ccccc12 | – | – | ? | – | 23µM | ?
CCOc1ccc(NC(=O)c2ccc3nc(C(C)C)oc3c2)cc1 | · | · | 16µM | · | 21µM | ·
Cc1cc(C)c(C(=O)NCC(=O)c2ccccc2)c(C)c1 | – | – | ? | · | – | –
CCC(c1nnc(SC(C)C(=O)NC2CC2)n1-c1ccc(OC)cc1)N(C)C (stereo not given) | – | – | – | – | – | –
COc1cc(C(c2nnnn2C(C)(C)C)N2CCN(c3nc4ccccc4s3)CC2)ccc1O (stereo not given) | – | – | 12µM | – | 15µM | –
CCOc1ccccc1NC(=S)NCc1cccn1C | – | – | – | – | – | –
COc1ccc(S(=O)(=O)N(CC(=O)NC2CC3CCC2C3)c2ccccc2OC)cc1 (stereo not given) | – | – | ? | – | ? | –
CCOC(=O)c1sc2nc(N3CCOCC3)c3c(c2c1N)CCC3 | ? | – | ? | ? | – | –
CCNc1nc(SC(C)C(=O)Nc2ccccc2)nc(N(C)C)n1 (stereo not given) | – | – | ? | ? | ? | –
COc1ccc(N2CC(C(=O)OCC(=O)Nc3cccc(C)c3)CC2=O)cc1 (stereo not given) | – | – | – | – | – | –
CC(=O)N1CCc2cc(CNC(=O)Nc3ccc(Br)c(C)c3)ccc21 | · | · | – | · | ? | ·
Cc1c(C(=O)NCc2ccccc2Cl)oc2c1C(=O)CCC2 | · | · | · | – | · | ·
CCOCCCNc1ccc(N2C(=O)C3CCCCC3C2=O)cc1[N+](=O)[O-] (stereo not given) | – | – | – | – | ? | –
CCN(CC)S(=O)(=O)c1ccc(-c2csc(C)n2)s1 | – | – | – | – | – | –
COc1ccc(CNC(=O)c2ccc(CS(=O)(=O)c3ccc(C)cc3)o2)cc1 | – | – | ? | – | – | –
Cc1cccc(N2CCN(C(=O)C(C)n3nc(C)n4c(cc5occc54)c3=O)CC2)c1C (stereo not given) | – | – | 18µM | ? | ? | –
Nc1cc(N)cc(N)c1 | · | · | 4.5µM | · | 4.5µM | ·
Nc1nc(N)c2c(ccc3nccc32)[nH]1 | – | 5.8µM | 1µM | – | 1.8µM | 4.6µM
COc1cc2c(cc1NC(=S)Nc1cccc(C(F)(F)F)c1)oc1ccccc12 | – | ? | 29µM | – | 23µM | ?
C[C@H](CO)N1C[C@H](C)[C@@H](CN(C)C(=O)Nc2ccc(C(F)(F)F)cc2)Oc2c(NS(=O)(=O)c3cn(C)cn3)cccc2C1=O | – | – | – | – | – | –
CCOc1cc(C#N)c(NC(=O)c2cccnc2)cc1OCC | – | ? | 1.84µM | – | 1.3µM | 5.17µM
SMILES | IL-1B inflam inh | HT1080NT lethal | TDP1 cell noCPT | ELG1 repair inh | TDP1 cell CPT | HT1080 IDH1KD tx
CCOC(=O)/C(C#N)=C/c1cn(CCOc2ccc(OC)cc2)c2ccccc12 | – | – | ? | 11.6µM | 14.6µM | –
COc1ccc(S(=O)(=O)NCc2cn3c(C)csc3n2)cc1F | – | – | – | – | – | –
Cc1cc(C)nc(SCC(=O)c2ccc3c(c2)OCCO3)n1 | ? | – | ? | – | ? | –
CCc1ccccc1NC(=O)Cn1c(=O)n(CCCS(=O)(=O)C2CCCCC2)c(=O)c2ccccc21 | · | · | – | · | – | ·
Cc1ccc(-c2csc(NC(=O)C[n+]3cc(-c4ccccc4)n4c3CCC4)n2)cc1 | -87.4 | – | 18.4µM | – | 20.6µM | ?
S=C(Nc1ccccc1)Nc1ccc(Cl)cn1 | – | – | 5.8µM | ? | 23µM | –
CC(C)(C)C#CC(CCc1ccccc1)OS(N)(=O)=O (stereo not given) | · | · | · | – | · | ·
O=C(CSc1nc(-c2ccc(F)cc2)[nH]c1-c1ccc(F)cc1)Nc1ccc2c(c1)OCCO2 | · | · | 10µM | · | 10µM | ·
CC(NC(=O)COc1ccccc1)C(=O)NCc1ccc(S(N)(=O)=O)cc1 (stereo not given) | – | – | – | – | – | –
COc1cc(/C=C/CN2CCOc3ccc(C(O)c4cccnc4)cc3C2)ccc1O (stereo not given) | · | · | ? | · | –[9.04 µM] | ·
O=C(NCc1ccc2c(c1)OCO2)c1ccc2c(c1)N(Cc1ccccc1F)C(=O)c1ccccc1S2 | · | · | – | · | – | ·
CCOC(CNC(=O)c1ccc2nc(N3CCC(C)CC3)sc2c1)OCC | – | – | ? | ? | ? | –
Cc1ccc(C)c(N2CCN(C(=O)C3CCN(C(=O)c4cc5sccc5n4C)CC3)CC2)c1 | · | · | 8.2µM | · | 9.2µM | ·
OCCCNc1ncnc2c1ncn2[C@H]1CN(Cc2ccc(-c3ccccc3)cc2)C[C@@H](CO)O1 | – | – | 20.6µM | · | 14.6µM | –
COCCNc1nc(NCc2ccc(C(C)C)cc2)c2sccc2n1 | – | 13µM | 12µM | · | 12µM | 18µM
COCCn1c(CN(C)Cc2ccccc2)nc2c1c(=O)n(C)c(=O)n2C | – | – | ? | ? | ? | –
CCOC(=O)C1(C)CCCCCN1C(=O)c1ccc(OC)c(C(F)(F)F)c1 (stereo not given) | – | – | 10.3µM | · | 23.1µM | –
COc1ccc(-c2cc(=O)c3cc(F)ccc3[nH]2)cc1 | – | – | ? | ? | ? | –
CCOC(=O)N1CCN(C(=O)C2CCCN(S(=O)(=O)c3ccc(C)cc3)C2)CC1 (stereo not given) | – | – | 16.4µM | – | ? | –
O=C(C[C@H]1C[C@H](C(=O)N2CCOCC2)[C@@]2(CCC3CCCC3)c3[nH]c4ccc(Cl)cc4c3CCN2C1=O)NCCc1ccccn1 | – | – | 16µM | – | 16µM | –
Cc1cc(C)n(-c2nc(NCC3CCCO3)c3c4c(sc3n2)COC(C)(C)C4)n1 (stereo not given) | -51 | – | 3.7µM | 18µM | 5.2µM | –
COc1cc(N=c2ssnc2Cl)cc(OC)c1 | ? | – | 13µM | – | 10.3µM | –
Cc1ccccc1NC(=O)Nc1nc2ccc(S(C)(=O)=O)cc2s1 | – | – | – | ? | – | ?
Cc1nc2ccccc2c(=O)n1/N=C/c1cc(Br)ccc1O | – | ? | ? | ? | ? | ?
COc1ccccc1-c1noc(CCC(=O)N2CCN(c3cc(C)ccc3C)CC2)n1 | – | – | 15µM | ? | ? | –
